From PubChem BioAssay AID1259343 (VanderVen Lab, College of Veterinary Medicine, Cornell …, 2017)
In all, about 6,200 compounds went through this assay and about 2,900 (47%) were called active. So high a share suggests a set chosen from earlier hits. This is one part of the list. Values without a mark were called inactive. Rule as the data show it: active = inhibition above about 50%; inactive = the rest.

Assay: Mycobacterium tuberculosis growth inhibition, primary screen (AID 1259343)
Settings: inhibition: at 10 µM, hits give high values; outcome: 10 uM
Work on `O=C(COc1ccccc1F)Nc1ccc2c(c1)OC(F)(F)O2` yielded an inhibition of 21.4%.
In the case of `COc1ccc(C(C)NC(=O)Cc2ccccc2Cl)cc1F` (stereo not drawn), the inhibition is reported as 74.1% (active).
Compound `C=CCNC(=S)NN=C1CCC=C1CCCCC` has an inhibition of 21.5%.
For `NC(Cc1ccccc1)c1csc(Nc2cc(Oc3ccccc3)ncn2)n1` (stereo not drawn), the inhibition was “inactive”.
Compound `COc1ccccc1-c1cc(=O)c2cccc(OC)c2o1` has an inhibition of -0.59%.
With `O=C(COc1ccc(F)cc1Br)NCCOc1ccc(Cl)cc1` the inhibition was 77.7% (active).
In the case of `CC/C=C(/C)C(=O)Nc1ccc(-n2nccn2)cc1`, the inhibition is reported as 96.5% (active).
With `OCn1nc(-c2ccc(Cl)cc2Cl)oc1=S` the inhibition was 75.9% (active).
Work on `C=C(C)NC(=S)Nc1nccs1` yielded an inhibition of 7.83%.
In the case of `CSc1nc2ccc(N=Cc3ccc4ncccc4c3)cc2s1`, the inhibition is reported as -22.5%.
In the case of `OC(CCc1ccccc1)C1CCN(Cc2nc(Cc3ccccc3F)no2)CC1` (stereo not drawn), the inhibition is reported as 43.5%.
For `Cc1ccc(NCc2ccc(C(=O)NCC3(CO)CCC3)cc2)cc1`, the inhibition was 43.9%.
Compound `CCC(=O)Nc1sc2c(c1-c1nc3ccccc3s1)CCN(C)C2` has an inhibition of 30.1%.
In the case of `c1ccc(-c2nc3c(NC4CCCCC4)nccc3[nH]2)cc1`, the inhibition is reported as 76.1% (active).
In the case of `Fc1c(F)c(F)c(NN=Cc2ccc3c(c2)OCO3)c(F)c1F`, the inhibition is reported as 89.5% (active).
For `CCSc1nnc(-c2ccc(Cl)cc2Cl)o1`, the inhibition was 100% (active).
With `O=C(/C=C/c1ccc(O)cc1)c1ccccc1O` the inhibition was 47.6%.
In the case of `Oc1c(Cl)cc(Cl)c(Cl)c1Cc1c(O)c(Cl)cc(Cl)c1Cl`, the inhibition is reported as 102% (active).
In the case of `O=[N+]([O-])c1cc(Cl)ccc1NS(=O)(=O)c1cccc(C(F)(F)F)c1`, the inhibition is reported as -1.17%.
In the case of `CCN(CCNC(=O)NCC1CCCC1)C(=O)OC(C)(C)C`, the inhibition is reported as 47.4%.
With `CC(C)(CNC(=O)C1Cc2cc(F)ccc2O1)C1CCCCO1` (stereo not drawn) the inhibition was 14.4%.
Compound `O=c1[nH]c2ccc(-c3csc(-c4ccc(F)cc4)n3)cc2o1` has an inhibition of 39.4%.
With `O=C(c1cccs1)C1CCCN(Cc2nc(COc3ccccc3)no2)C1` (stereo not drawn) the inhibition was 83.9% (active).
In the case of `COc1ccc(S(=O)(=O)Nc2ccc3c(c2)OC(F)(F)O3)cc1`, the inhibition is reported as 33%.
`COc1ccc(-c2cc(Nc3ccc(NC(=O)OC(C)(C)C)cc3)ncn2)cc1` gave an inhibition of 4.04%.
In the case of `CC1(C)C2CCC1(C)C(NC(=O)COc1ccccc1Cl)C2` (stereo not drawn), the inhibition is reported as 91.4% (active).
`COCCn1c(SCCc2ccccc2)nc2cc(Cl)ccc2c1=O` showed an inhibition of 15.5%.
Compound `CCOc1ccc(OCCCOc2ccc([N+](=O)[O-])cc2)cc1` has an inhibition of 23%.
Compound `CC(C)c1cc(C(=O)N2CCCC(N3CCN(c4cccc(C(F)(F)F)c4)CC3)C2)on1` (stereo not drawn) has an inhibition of 46.1%.
`O=C(NCCc1ccc(O)cc1)Nc1cccc2c1CCCC2` gave an inhibition of 7.1%.
For `CC(C)NS(=O)(=O)CCCOc1ccc2c(c1)OCO2`, the inhibition was 50.3% (active).
For `COc1ccc(N=C(c2cc([N+](=O)[O-])cc([N+](=O)[O-])c2)n2ccnc2)cc1`, the inhibition was 92.1% (active).
Work on `O=C(CS(=O)CCOc1cccc(Br)c1)NCC1CCCCC1` (stereo not drawn) yielded an inhibition of 12.5%.
With `CC(=O)c1cc(CN2CCC(C(=O)Nc3cccc(-c4cccc(F)c4)c3)CC2)cs1` the inhibition was 91.3% (active).
Work on `Cc1cc(NC(=O)c2cc(Cl)ccc2Cl)n(-c2nc3c(c(=O)[nH]2)CCC3)n1` yielded an inhibition of 37.1%.
In the case of `Cc1c2ccccc2[nH]c2c1oc1cc(=O)ccc12`, the inhibition is reported as 97.4% (active).
`CCOc1c(Br)cc(C=CC(=O)c2ccc(OC)cc2)cc1OC` gave an inhibition of 14.3%.
In the case of `COc1cccc(-c2ccccc2NC(=O)C2CCN(Cc3cccc4cccnc34)CC2)c1`, the inhibition is reported as “inactive”.
In the case of `Nc1[nH]c(N=Nc2nc3c(s2)CCCC3)c2ccccc12`, the inhibition is reported as -27.1%.
Work on `C=CCN=c1scc(-c2ccc(C)cc2)n1N=Cc1ccc(F)cc1` yielded an inhibition of -4.92%.
`Cc1nn(CO)c(C)c1Sc1ccc(Br)cc1` gave an inhibition of 36.4%.
With `O=S(=O)(/C=C/c1ccccc1)Nc1ccc(Cl)cc1F` the inhibition was 81.5% (active).
For `CCN(CC1COc2ccccc2O1)C(=O)NCc1sccc1C` (stereo not drawn), the inhibition was -23.5%.
In the case of `Fc1c(F)c(F)c(Cn2nnc(-c3ccccc3)n2)c(F)c1F`, the inhibition is reported as 26.7%.
`COc1ccc(-c2[nH]ncc2CNC(=O)CC2COCCN2)cc1` (stereo not drawn) gave an inhibition of -11.1%.
In the case of `O=C1c2ccccc2S(=O)(=O)N1c1ccc(Cl)cc1`, the inhibition is reported as 60.5% (active).
`CCc1ccc(C(O)c2ncc(-c3cccc(C(F)(F)F)c3)[nH]2)cc1` (stereo not drawn) showed an inhibition of 34%.
In the case of `CC(C)c1ccccc1OCCOc1cccc2cccnc12`, the inhibition is reported as 61.7% (active).
`O=C(CC1Cc2ccccc2C1)N1CCC2(CCc3ccccc32)C1` (stereo not drawn) gave an inhibition of 31.8%.
In the case of `O=S(=O)(Nc1cc(Cl)ccc1O)c1cc(Br)ccc1Br`, the inhibition is reported as 105% (active).
Compound `CCCCCCCCNC(C)C(O)c1ccc(SC(C)C)cc1` (stereo not drawn) has an inhibition of 3.63%.
In the case of `CCC(C)[C@H]1O[C@]2(CC[C@@H]1C)C[C@@H]1C[C@@H](C/C=C(\C)[C@@H](OC3C[C@H](OC)C(O[C@H]4C[C@H](OC)[C@@H](O)[C@H](C)O4)[C@H](C)O3)[C@@H](C)/C=C/C=C3\CO[C@@H]4[C@H](O)C(C)=C[C@@H](C(=O)O1)[C@]34O)O2` (stereo partly drawn), the inhibition is reported as 67.3% (active).
With `N#CC(C#N)=NNc1ccc(F)cc1` the inhibition was 91.2% (active).
With `CCOc1cccc(-c2cccc(-n3cnnc3)c2)c1` the inhibition was 66% (active).
In the case of `Nc1ccc(S(=O)(=O)Nc2ccnn2-c2ccccc2)cc1`, the inhibition is reported as 55.2% (active).
`CCOC(=O)c1ccccc1Nc1nnc(C(C)(C)C)c(=O)[nH]1` showed an inhibition of 32.2%.
In the case of `CCN(C(=S)NC(=O)C1CC1)C1CCCCC1`, the inhibition is reported as 20.5%.
With `CC(=NNC(N)=S)c1ccc2c(c1)OCCO2` the inhibition was 69% (active).
`CC(C)c1ccc(OP(N)(=O)Oc2ccccc2F)cc1` (stereo not drawn) gave an inhibition of 12.2%.
Work on `CC(C)c1ccc(C(=O)Nc2sccc2C(=O)N2CCCC2)cc1` yielded an inhibition of 16.5%.
For `O=C(O)C1CC=CCC1C(=O)Nc1ccc(N2CCN(c3cccc(Cl)c3Cl)CC2)cc1` (stereo not drawn), the inhibition was 21.6%.
Work on `CC(NC(=O)COc1ccc2cc(Br)ccc2c1)c1ccc(F)cc1` (stereo not drawn) yielded an inhibition of -32.3%.
With `CNC(=O)COc1ccc(-c2c(C)cccc2C)cc1` the inhibition was 26.1%.
For `Cc1cccc(-n2ncc3c(=O)[nH]c(-n4nc(C)cc4N)nc32)c1`, the inhibition was 102% (active).
With `CCOc1ccc(OCCOc2ccccc2)cc1` the inhibition was 92.8% (active).
For `COc1ccc(N=Cc2c(NCCO)nc3c(C)cccn3c2=O)cc1`, the inhibition was 75.7% (active).
In the case of `Cc1c(Br)c(Nc2ccc(Cl)cc2)nn1C`, the inhibition is reported as -14.8%.
For `O=S(=O)(c1cc(Cl)cc(Cl)c1O)N1CCOCC1`, the inhibition was 19.4%.
For `O=C(c1ccccc1)C1CCCN(Cc2nc(COc3ccccc3)no2)C1` (stereo not drawn), the inhibition was “inactive”.
In the case of `CC(=O)Nc1ccc(OCc2ccc(Br)cc2F)cc1`, the inhibition is reported as 62.5% (active).
With `CC(C)c1ccc2c(c1)CCC1C(C)(C(N)=O)CCCC21C` (stereo not drawn) the inhibition was 64.3% (active).
In the case of `Cc1nn(-c2ccc(C(F)(F)F)cc2)c(C)c1[C@@H]1C=C[C@@H](NCc2ccc(N(C)C)cc2)C1`, the inhibition is reported as 78.3% (active).
In the case of `Clc1ccc(Cl)c(SCCSc2ncn[nH]2)c1`, the inhibition is reported as 23.3%.
`O=C(Cc1cccc(Cl)c1)N1CCOC(COc2ccc(F)cc2)C1` (stereo not drawn) gave an inhibition of 11.7%.
`O=C(CCl)N1CCC(Cc2ccccc2)CC1` showed an inhibition of -0.35%.
`CCn1cc(NC(=O)c2cc3ccc(C(C)(C)C)cc3[nH]2)ccc1=O` gave an inhibition of -0.51%.
For `Fc1ccc(-c2cnn3c(NCc4cccc(Cl)c4)ccnc23)cc1Cl`, the inhibition was 57.7% (active).
`Oc1ccc(Br)cc1-c1nc2cnccn2c1NC1CCCC1` showed an inhibition of 37.9%.
With `CC(C)n1ncc2cc(N)cnc21` the inhibition was 83.8% (active).
For `O=C(Sc1cccc2cccnc12)c1ccccc1Cl`, the inhibition was 92.5% (active).
`CC(NC(=O)c1cc(Cl)ccc1F)c1ccc(Cl)s1` (stereo not drawn) showed an inhibition of 41.4%.
With `COC(=O)c1ccc(NC(=O)c2ccc(Br)o2)cc1` the inhibition was 83.8% (active).
With `CC(=NNC(=S)NC1CCCCC1)c1cccs1` the inhibition was -36.2%.
With `O=c1[nH]n2c(=O)c3ccccc3nc2c2ccccc12` the inhibition was 86% (active).
`CCCCc1ccc(-n2c(C)c(C)n3c4c(=O)n(CCCO)c(=O)n(C)c4nc23)cc1` gave an inhibition of 46.3%.
`Cc1ccccc1-c1noc(-c2cccc(NC(=O)CCN3CCCO3)c2)n1` showed an inhibition of 19.4%.
With `Cc1cc(NC(=O)Cc2ccccc2)n(-c2nc(C)c(C)c(=O)[nH]2)n1` the inhibition was 99.4% (active).
In the case of `O=S(=O)(c1cc(Br)ccc1Br)N1CCc2ccccc21`, the inhibition is reported as 102% (active).
For `CC1CCCCC1Nc1ccc2nnc(C(F)(F)F)n2n1` (stereo not drawn), the inhibition was 22.4%.
For `CCCCc1nnc(NC(=O)C2Cc3ccccc3S2)s1` (stereo not drawn), the inhibition was 54.4% (active).
For `Cc1cccc(NC(C)c2nnc(-c3cccs3)o2)c1C` (stereo not drawn), the inhibition was 61.2% (active).
`CCOC(=O)N1CCN(S(=O)(=O)CCCOc2ccc3c(c2)OCO3)CC1` gave an inhibition of 32.5%.
With `Cc1ccc(F)cc1NS(=O)(=O)c1cc(Cl)sc1Cl` the inhibition was 94.1% (active).
Compound `CN(C(=O)c1cc(Cl)sc1Cl)c1ccc(-c2onc3c2CCc2ccccc2-3)cc1` has an inhibition of 35.5%.
For `Cn1nnnc1SCC(=O)Nc1ccc2oc3ccccc3c2c1`, the inhibition was 36.7%.
In the case of `CC1CCc2c(Cl)cc(Cl)c(O)c2N1` (stereo not drawn), the inhibition is reported as 103% (active).
For `Cc1cc(Cl)ccc1OCc1ccc(C(N)=O)cc1`, the inhibition was 68.2% (active).
With `OC(c1cc(F)cc(Cl)c1)c1ncc(-c2ccc3ccccc3c2)[nH]1` (stereo not drawn) the inhibition was 73.4% (active).
With `COCCCNc1ncnc2c1c(-c1ccccc1)cn2-c1ccc(F)cc1` the inhibition was 98.3% (active).
For `O=C(CCl)N1CCN(c2ncc(C(F)(F)F)cc2Cl)CC1`, the inhibition was 67.7% (active).
For `NC(CCc1ccccc1)c1csc(Nc2nccc(C(F)(F)F)n2)n1` (stereo not drawn), the inhibition was 50.5% (active).
With `Fc1ccc(Cn2nnc3c(SCc4cccc(F)c4)ncnc32)cc1` the inhibition was 73.3% (active).
In the case of `O=C(O)CCc1nc2ccccc2oc1=O`, the inhibition is reported as 67.4% (active).
